Compound activity from PubChem.
This is a sample that favours compounds with a hit; in the whole collection about 7.5% have one here.
SMN2 splice enh = increases expression of the SMN2 splice variant. HEK293 SMN2-luciferase splicing reporter, luminescence, 30-36 h. Potency, µM (titrated, usually from 46.1 µM), for the others: top-dose activity change, positive = activation, hits mostly activators. 210,000 tested, 2.8% active; note: % of control where 0% means no effect; nearly all actives have a fitted effect of over 55% in size
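qHTS luciferase splicing reporter: luminescence rises when SMN2 exon 7 is included in transfected HEK293 cells. Compound exposure lasted 30-36 h at 37C, with 4.5 mM final sodium butyrate as control, followed by a ONE-Glo read.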
ELG1 genotox = induces genotoxicity in HEK293T cells with luciferase-tagged ELG1; HEK293T ELG1-luciferase reporter, luminescence, 16 h; Potency, µM (highest dose often 46 µM), inactives show at the highest dose activity change, positive = activation, hits mostly activators; 330,000 tested, 1.3% active; note: % of control where 0% means no effect; nearly all actives have a fitted effect of over 60% in size
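Genotoxic stress is detected as increased luminescence from luciferase-tagged ELG1 in HEK293T cells, measured with ONE-Glo after a 16 hr treatment at 37 °C.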
Luc counter = blocks Kinase-Glo luciferase, a counter-screen artifact | AID 1379 | Kinase-Glo luciferase, ATP luminescence, 8 min | Potency, µM (doses to about 38.3 µM), for the others: at the highest dose activity change, negative = inhibition, most hits filed as inhibitors | 200,000 tested, 0.28% active; note: % is set by controls: 0 for no effect and ±100 for the full control effect; nearly all actives have a fitted effect of over 60% in size
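Light output from Kinase-Glo luciferase with luciferin and 10 uM ATP in 50 mM imidazole pH 7.2, KCl, MgCl2, Tween 20, BSA; compound pin-delivered, 8-min ambient incubation, then luminescence read.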
NPC1 prom act = NPC1 promoter activation; Huh7 NPC1 promoter luciferase reporter, 24 h; Potency, µM (highest dose often 9.22 µM), inactives show top-dose activation, actives largely listed as activators; 320,000 tested, 2.4% active; AID 485313; note: % of control where 0% means no effect; nearly all actives have a fitted effect of over 60% in size
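Huh7 reporter cells (NPC1 promoter driving luciferase) are dosed with compound for 24 h at 37 °C, 5% CO2; luciferase detection reagent is then added and luminescence measured after 10 min at ambient temperature.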
FLuc counter = firefly luciferase modulation, counter-screen for miR-21 project | AID 588342 | 360,000 tested, 6.9% active | purified FLuc, Km substrates, luminescence inhibition | Potency, µM (highest dose often 57.5 µM), inactives show top-dose activity change, negative = inhibition, actives largely listed as inhibitors | P08659;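 note: plate controls were vehicle for no effect and reference inhibitor for full effect; nearly all actives have a fitted effect of over 55% in size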
Target sequence (P08659 whole entry, looked up): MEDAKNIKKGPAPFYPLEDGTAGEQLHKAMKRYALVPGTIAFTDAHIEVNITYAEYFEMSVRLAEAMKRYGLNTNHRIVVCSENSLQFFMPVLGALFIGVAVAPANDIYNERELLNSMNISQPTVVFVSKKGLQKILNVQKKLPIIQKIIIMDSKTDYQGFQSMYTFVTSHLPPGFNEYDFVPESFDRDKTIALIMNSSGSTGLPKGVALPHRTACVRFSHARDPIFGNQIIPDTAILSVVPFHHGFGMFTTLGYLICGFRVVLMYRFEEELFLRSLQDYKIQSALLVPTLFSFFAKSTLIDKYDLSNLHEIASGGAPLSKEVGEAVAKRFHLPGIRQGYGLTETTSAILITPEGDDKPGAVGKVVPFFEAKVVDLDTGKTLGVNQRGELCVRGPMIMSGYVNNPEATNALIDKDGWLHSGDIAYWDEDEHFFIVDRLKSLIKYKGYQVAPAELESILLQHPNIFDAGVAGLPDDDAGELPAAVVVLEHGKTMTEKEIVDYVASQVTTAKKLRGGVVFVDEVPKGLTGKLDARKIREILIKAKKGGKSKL
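Purified P. pyralis luciferase (10nM final) with 10uM D-luciferin and 10uM ATP (Km levels) in 50mM Tris acetate pH 7.5, 10mM Mg acetate, 0.01% Tween-20, 0.05% BSA; qHTS 6-point titration, ~60 µM downward; luminescence read.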
Rab9 promoter act = activators of Rab9 promoter; Huh7 Rab9 promoter-luciferase reporter, luminescence, 24 h; Potency, µM (doses to about 9.22 µM), inactives show at the top dose activation, negative = inhibition, actives largely listed as activators; 320,000 tested, 2.8% active; AID 485297; note: % of control where 0% means no effect; nearly all actives have a fitted effect of over 60% in size
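Luminescence from Amplite-detected luciferase (10 minutes, ambient) reports Rab9 promoter activation. Before that, stable Rab9-luciferase Huh7 cells (1500/well, reduced-serum OP-MEM I plus 10% FBS) were exposed to compound for 24 hours at 37C.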
* marks the source's active call; other numbers are inactive results; ? = inconclusive; . = not tested or not shown; [ ] = dose if it differs, or a comment. Calls come from the whole dose curve; as a rule, active = well fitted curve in the direction sought with a large enough effect; inconclusive = small, poorly fitted or top-dose-only effect, or another doubt; inactive = no such curve, though single readings can be large; an effect the other way counts as inactive or inconclusive. Potency is the fitted concentration of half-maximal effect.

SMILES	SMN2 splice enh	ELG1 genotox	Luc counter	NPC1 prom act	FLuc counter	Rab9 promoter act
CC12CC[C@@](C(=O)O)(C(=O)C1=O)C2(C)C	4%	.	-2%	.	.	.
COc1ccc(OC)c(-c2csc(NC(=O)CN3C(=O)NC4(CCCC4)C3=O)n2)c1	.	1%	.	-3%	-3%	-10%
COc1ccccc1C(=O)NCCC(=O)NCCc1ccccc1	.	14%	.	-1%	4%	-4%
CCOc1ccc(-c2nnc(N(CC)C(=O)C3CCC3)s2)cc1	15%	?	1%	2%	7.6µM*	5%
Cc1c(NC(=O)c2cccs2)cccc1-c1nc2ccccc2s1	-7%	-3%	1%	8%	4.3µM*	18%
COC(=O)c1oc2ccc(OC)cc2c1N	?	12%	-2%	13%	21µM*	29%
O=C(N/N=C/c1ccc[nH]1)c1cc(-c2ccc(Cl)cc2)nc2ccccc12	-33%	-12%	-1%	-11%	12µM*	-4%
CCC(C)NC(=O)CSc1nc2cc3c(cc2c(=O)n1CCCC(=O)NCc1ccc2c(c1)OCO2)OCO3 (stereo not given)	.	.	.	.	-1%	.
Cn1c(-c2ccccc2)cc2ccccc21	.	-1%	.	0%	?	-4%
CCOC(=O)c1ccc(NC(=O)Nc2ccc3c(c2)OCCO3)cc1	-11%	-3%	1%	-1%	19µM*	-4%
COc1cc(NC(=O)CN(C)S(=O)(=O)c2ccc3c(c2)CCCC(=O)N3)cc(OC)c1OC	.	.	.	.	-12%	.
COc1ccc(CSc2nc3ncccc3[nH]2)cc1	.	.	.	.	19µM*	.
COCn1c(COc2ccc3ccccc3c2)nc2ccccc21	11µM*	?	-7%	2.8µM*	2.4µM*	2.5µM*
Cn1cccc1/C=N/NC(=O)c1cccc(OC(F)(F)C(F)F)c1	24%	12%	-2%	17%	21µM*	16%
O=C(Nc1ccc(OC(F)F)c(Cl)c1)Nc1ccc2c(c1)OCO2	-12%	-3%	0%	18%	?	6%
CC(C)Nc1ncnc2c1cnn2-c1ccccc1	0.63µM*	?	-3%	1.4µM*	2.4µM*	0.35µM*
CCCc1nc(N2CCOCC2)c2sc(=S)n(-c3ccccc3)c2n1	-12%	9%	-1%	-2%	1%	1%
COc1ccc(C(=O)/C=C/Nc2ccc(NC(C)=O)cc2)cc1OC	-1%	4%	-1%	-4%	?	-5%
COc1ccc(/C=N/NC(=O)c2ccc(O)cc2O)cc1CSc1ccccn1	7%	4%	-3%	1%	27µM*	3%
O=C(NCCc1ccccn1)c1cc(-c2ccccc2Cl)nc2ccccc12	-49%	-2%	4%	1%	5%	9%
O=C(NCCSC1CCCCC1)c1ccccc1	?	?	-2%	29%	?	?
COCCCNC(=O)c1ccc(-c2nc(CS(=O)(=O)c3ccc(C)cc3)c(C)o2)cc1	.	.	.	.	-2%	.
CCCOc1ccc(-c2cnc(N)s2)cc1	18µM*	?	-2%	?	11µM*	3.2µM*
O=C(NC1CC1)c1ccc(Cn2c(SCc3ccccc3F)nc3cccnc32)cc1	.	.	.	.	4.8µM*	.
CC(C)CN(C(=O)COC(=O)CSc1ccccc1)c1c(N)n(Cc2ccccc2)c(=O)[nH]c1=O	.	0%	.	10%	1%	-2%
CCOc1ccc(NC(=O)CC2C(=O)N(c3ccccc3)C(=O)N2Cc2ccc3c(c2)OCO3)cc1 (stereo not given)	13%	.	.	.	-14%	.
O=C(Nc1ncc2c(n1)-c1ccccc1CC2)c1cccs1	-5%	1%	0%	15%	19µM*	20%
